Measured values reported in PubChem BioAssay.
Active and inactive are the calls of the source.

Assays:
[1] = system: Plasmodium falciparum Sir2 (PF13_0152, Sir2A); test: Plasmodium falciparum Sir2A binding compounds – biochemical, small-molecule microarray, 635 nm fluorescence, primary screen (AID 1098); conditions: fluorescence 635 nm, higher = more signal;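 also: score merges spot fluorescence intensity with its signal-to-noise ratio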
[2] = probe aDKK1 binding to arrayed compounds – biochemical, biotinylated probe, 635/667 nm fluorescence, primary screen (AID 1099); conditions: small-molecule microarray, higher = more signal;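 also: score merges 667nm spot fluorescence with signal to noise across triplicate slides; reference of the scale not given here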
[3] = probe aCHRDL2 binding to arrayed compounds – biochemical, biotinylated probe, 635/667 nm fluorescence, primary screen (AID 1100); conditions: small-molecule microarray, higher = more signal
[4] = change in splice reporter luminescence, either direction, cell-based, HEK293, spliceosome inhibition project, primary screen (AID 1101); conditions: HEK293 splicing luciferase reporter, 24 h, higher = more signal, called active from +8 up or from −8 down;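 also: HEK293 cells carrying a splicing-competent luciferase reporter gene; test concentration not given here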
[5] = target: Fibroblast growth factor 10 (Homo sapiens) (UniProt O15520); test: compounds binding fibroblast growth factor 10 – biochemical, small-molecule microarray, 635 nm fluorescence, primary screen (AID 1102); conditions: FGF10 binding, fluorescence 635 nm, higher = more signal
Fibroblast growth factor 10 (Homo sapiens), sequence (O15520 whole entry, looked up): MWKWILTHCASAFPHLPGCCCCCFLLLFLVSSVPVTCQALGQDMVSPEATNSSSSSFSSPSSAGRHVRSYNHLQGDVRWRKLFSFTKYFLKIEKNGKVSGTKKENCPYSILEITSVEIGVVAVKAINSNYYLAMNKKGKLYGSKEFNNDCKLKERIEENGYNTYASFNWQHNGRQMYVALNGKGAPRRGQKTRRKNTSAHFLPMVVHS

[6] = system: glycogen synthase kinase-3 (GSK3A per assay name; protocol says GSK3B); test: compounds binding glycogen synthase kinase-3 – biochemical, small-molecule microarray, 635 nm fluorescence, GSK3A, primary screen (AID 1103); conditions: fluorescence 635 nm, higher = more signal; also: the record names both GSK3A and GSK3B
[7] = target: Epidermal growth factor receptor (Homo sapiens) (UniProt P00533); test: compounds binding epidermal growth factor receptor – biochemical, small-molecule microarray, 635 nm fluorescence, primary screen (AID 1104); conditions: EGFR binding, higher = more signal;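 also: score merges 667 nm emission intensity with spot signal to noise over triplicate slides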
Epidermal growth factor receptor (Homo sapiens), sequence (P00533 whole entry, looked up): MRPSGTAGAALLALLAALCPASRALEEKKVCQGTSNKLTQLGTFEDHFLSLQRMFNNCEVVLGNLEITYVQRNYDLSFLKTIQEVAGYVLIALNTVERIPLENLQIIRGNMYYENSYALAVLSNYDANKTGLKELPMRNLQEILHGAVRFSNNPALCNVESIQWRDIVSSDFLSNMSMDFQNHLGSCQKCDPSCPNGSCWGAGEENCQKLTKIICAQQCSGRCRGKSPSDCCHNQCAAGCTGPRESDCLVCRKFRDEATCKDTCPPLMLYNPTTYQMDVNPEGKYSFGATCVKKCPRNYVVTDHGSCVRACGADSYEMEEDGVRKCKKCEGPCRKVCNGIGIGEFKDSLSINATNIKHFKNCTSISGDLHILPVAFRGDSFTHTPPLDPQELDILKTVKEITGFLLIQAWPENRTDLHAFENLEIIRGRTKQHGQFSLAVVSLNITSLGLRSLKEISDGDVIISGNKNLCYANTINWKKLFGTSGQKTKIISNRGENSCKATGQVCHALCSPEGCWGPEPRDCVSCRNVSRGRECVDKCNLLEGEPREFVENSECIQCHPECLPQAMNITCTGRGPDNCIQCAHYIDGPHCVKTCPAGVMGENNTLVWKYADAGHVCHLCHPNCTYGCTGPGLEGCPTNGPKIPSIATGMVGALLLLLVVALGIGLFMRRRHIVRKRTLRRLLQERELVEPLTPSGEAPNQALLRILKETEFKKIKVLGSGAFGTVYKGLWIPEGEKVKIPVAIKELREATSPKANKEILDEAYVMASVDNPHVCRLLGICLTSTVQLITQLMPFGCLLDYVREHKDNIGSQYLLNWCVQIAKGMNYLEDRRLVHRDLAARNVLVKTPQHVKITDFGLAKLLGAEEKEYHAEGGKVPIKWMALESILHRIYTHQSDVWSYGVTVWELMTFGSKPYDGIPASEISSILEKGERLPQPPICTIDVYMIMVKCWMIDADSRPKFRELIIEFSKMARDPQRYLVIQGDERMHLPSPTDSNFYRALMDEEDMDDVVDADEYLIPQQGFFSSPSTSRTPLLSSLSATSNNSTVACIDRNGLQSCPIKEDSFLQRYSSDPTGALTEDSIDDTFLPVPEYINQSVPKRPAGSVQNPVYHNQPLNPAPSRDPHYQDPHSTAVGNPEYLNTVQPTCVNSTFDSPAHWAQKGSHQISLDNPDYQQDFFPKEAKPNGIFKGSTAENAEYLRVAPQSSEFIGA

[8] = target: Follistatin-related protein 3 (Homo sapiens) (UniProt O95633); test: compounds binding follistatin-related protein 3 – biochemical, small-molecule microarray, 635 nm fluorescence, primary screen (AID 1105); conditions: FSTL3 binding, higher = more signal;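 also: score merges emission near 667 nm and signal to noise per printed spot across three slides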
Follistatin-related protein 3 (Homo sapiens), sequence (O95633 whole entry, looked up): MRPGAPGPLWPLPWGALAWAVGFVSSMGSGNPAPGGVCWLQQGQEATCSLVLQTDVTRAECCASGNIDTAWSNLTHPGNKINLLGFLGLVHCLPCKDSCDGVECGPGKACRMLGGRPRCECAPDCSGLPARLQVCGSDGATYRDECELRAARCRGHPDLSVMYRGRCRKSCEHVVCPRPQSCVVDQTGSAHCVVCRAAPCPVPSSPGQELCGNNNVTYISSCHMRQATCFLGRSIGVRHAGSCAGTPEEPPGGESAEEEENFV

[9] = target: Dickkopf-related protein 1 (Homo sapiens) (UniProt O94907); test: small molecules binding DKK1 protein – biochemical, small-molecule microarray, 635 nm fluorescence scan, primary screen (AID 1106); conditions: higher = more signal;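 also: score merges emission near 667 nm with signal to noise over three replicate slides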
Dickkopf-related protein 1 (Homo sapiens), sequence (O94907 whole entry, looked up): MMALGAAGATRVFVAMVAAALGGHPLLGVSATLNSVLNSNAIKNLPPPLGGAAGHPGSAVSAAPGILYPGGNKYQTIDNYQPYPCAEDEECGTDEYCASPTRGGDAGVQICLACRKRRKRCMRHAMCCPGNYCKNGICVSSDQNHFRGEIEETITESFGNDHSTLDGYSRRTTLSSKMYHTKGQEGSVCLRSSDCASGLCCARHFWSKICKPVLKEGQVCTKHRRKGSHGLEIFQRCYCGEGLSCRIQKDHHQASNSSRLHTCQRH

[10] = system: Inhibin beta A chain (activin A); test: small molecules binding activin A – biochemical, small-molecule microarray, 635 nm fluorescence scan, primary screen (AID 1107); conditions: INHBA, higher = more signal;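 also: mouse activin A protein probed at 4.33 µg/mL on printed slides; score merges bound-protein fluorescence near 667 nm with spot signal-to-noise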

Row | Structure (SMILES) | composite z-score [1] | composite z-score [2] | composite z-score [3] | z-score [4] | composite z-score [5] | composite z-score [6] | composite z-score [7] | composite z-score [8] | composite z-score [9] | composite z-score [10]
1 | C=C[C@H](COC(C)=O)N(C(=O)OC(C)(C)C)S(=O)(=O)c1ccc(Br)cc1 | 0.0995 | 1.29 | 0.639 | 0.353 (inactive) | 0.619 | 0.484 | 0.517 | 0.507 | 0.717 | 0.838
2 | C=CC[C@]1(C(=O)N2CCCCC2)N=C(c2ccc(OCCCO)cc2)O[C@H]1c1ccccc1 | 1.25 | 1.16 | 1.11 | -0.0569 (inactive) | 0.228 | 1.3 | 0.0792 | -0.0013 | 0.191 | 1.11
3 | C=CCNC(=O)[C@@H]1[C@H]2C(=O)O[C@H](c3ccccc3)[C@H](c3ccccc3)N2[C@H](c2ccc(OCCO)cc2)[C@@]12C(=O)Nc1ccc(C#CCCO)cc12 | 1.7 | -0.0674 | 0.456 | -1.09 (inactive) | 1.22 | 1.27 | 0.652 | 1.42 | 1.12 | 1.26
4 | CC(C)C[C@H]1NC(=O)[C@@]23C(=O)N[C@@H](Cc4ccccc4)C2[C@H](C)[C@@]2(C)O[C@H]2C3/C=C/C/C=C\CNC(=O)[C@H](Cc2ccccc2)NC1=O (stereo not given in full) | 0.777 | -0.283 | -0.471 | 0.000958 (inactive) | 0.903 | 0.47 | 0.447 | 0.816 | 0.599 | 0.867
5 | CC1(C)[C@@H]2CC(C(O)C3C=CC4C(=O)N(c5ccccc5)C(=O)C4N3Nc3ccccc3)=C[C@H]1C2 (stereo not given in full) | 0.576 | 0.592 | 0.663 | 0.99 (inactive) | 0.104 | 0.33 | -0.316 | 0.114 | 0.011 | 1.2
6 | C=C/C=C/[C@H]1C(=C)CN([C@@H](Cc2ccccc2)C(=O)OC)[C@@H]1[C@H](O)Cc1ccccc1 | -0.181 | -0.167 | 0.44 | 1.04 (inactive) | -0.557 | -0.546 | -1.23 | -0.542 | -0.306 | 0.97
7 | CC(C)(C)OC(=O)CC[C@@]1(C(=O)NCCN2CCOCC2)N=C(c2ccc(OCCCO)cc2)O[C@@H]1c1ccccc1N=[N+]=[N-] | 0.739 | 1.04 | 1.21 | -0.744 (inactive) | 1.1 | 0.0778 | 0.0224 | 1.06 | 0.0741 | 1.24
8 | O=C1C2C=CC(C(O)C3CCCCC3)N(Nc3ccc([N+](=O)[O-])cc3)C2C(=O)N1c1ccccc1 (stereo not given) | 1.26 | -0.236 | 0.783 | -1.04 (inactive) | -0.901 | 1.31 | -1.54 | -0.677 | -1.49 | -1.28
9 | COc1ccc(C(O)C2C=CC3C(=O)N(c4ccccc4)C(=O)C3N2Nc2ccc(C(C)C)cc2)cc1OCc1ccccc1 (stereo not given) | 1.5 | 1.17 | 1.27 | -0.00529 (inactive) | 0.889 | 1.27 | 0.207 | 1.29 | -0.213 | 0.521
10 | O=C1NCC(=O)N2[C@@H]1C[C@@H](C(=O)O)[C@H]2c1cccc(OCCO)c1 | 2.28 | 3.06 | 1.73 | 0.45 (inactive) | 1.38 | 1.38 | 1.96 | 1.66 | 2.56 | 1.74
11 | C=CCOC(=O)[C@H]1[C@@H]2C(=O)O[C@@H](c3ccccc3)[C@@H](c3ccccc3)N2[C@@H](c2ccc(OCCOC(=O)[C@@H]3C[C@@H]4C(=O)N5CCC[C@H]5C(=O)N4[C@@H]3c3cccc(OCCO)c3)cc2)[C@]12C(=O)Nc1ccccc12 | 1.19 | -0.0198 | 0.0715 | -0.978 (inactive) | 1.12 | 1.31 | 0.5 | 0.895 | 0.651 | 0.563
12 | COC(=O)[C@@]1(Cc2ccc(F)cc2)[C@H]2c3cc(C(=O)N4CCCC4)n(Cc4ccc(C)o4)c3C[C@H]2CN1C(=O)c1ccccc1 | 1.55 | 0.72 | 1.02 | 3.29 (inactive) | 1.08 | 0.899 | 0.0358 | 0.596 | -0.177 | 0.87
13 | CC[C@@H]1C=C(C(=O)O)[C@H](c2ccco2)N1S(=O)(=O)c1ccc(C)cc1 | 1.37 | -0.0292 | 0.333 | 0.447 (inactive) | 0.0314 | 0.175 | -0.832 | 0.291 | 0.128 | 1.23
14 | COCCn1c(C(=O)N2CCCC2)cc2c1C[C@H]1CN(C(=O)c3ccccc3)[C@@](Cc3ccc(F)cc3)(C(=O)OC)[C@@H]21 | 1.17 | 0.418 | 0.43 | -0.604 (inactive) | -0.149 | 1.31 | 0.291 | 0.664 | 0.131 | 0.593
15 | O=C(O)[C@@]1(CCS(=O)(=O)c2ccccc2)COC(c2ccc(OCCCO)cc2)=N1 | 0.6 | 0.458 | 1.05 | 0.733 (inactive) | 0.0185 | -0.62 | -0.939 | -0.928 | -1.17 | 1.19
16 | O=C1NC(=O)C2C1C=CC(C(O)c1cccc3ccccc13)N2Nc1ccccn1 (stereo not given) | 0.621 | 0.103 | 0.15 | 1.03 (inactive) | 0.522 | 0.233 | 0.688 | 0.857 | 0.31 | 0.924
17 | COc1cc(OC)c(C(O)C2C=CC3C(=O)NC(=O)C3N2Nc2ccc(Cl)cc2Cl)cc1Br (stereo not given) | 1.38 | 2.08 | 1.16 | 2.41 (inactive) | 0.0245 | 0.0735 | -0.142 | 0.498 | -0.985 | 0.312

Row | Structure (SMILES) | composite z-score [1] | composite z-score [2] | composite z-score [3] | z-score [4] | composite z-score [5] | composite z-score [6] | composite z-score [7] | composite z-score [8] | composite z-score [9] | composite z-score [10]
18 | O=C(NCc1ccccc1)[C@@]1(CCS(=O)(=O)c2ccccc2)N=C(c2ccc(OCCCO)cc2)O[C@H]1c1ccccc1 | 0.691 | 0.717 | 1.03 | 0.0308 (inactive) | 1.28 | 1.12 | -0.304 | 0.866 | -0.393 | 0.525
19 | COC(=O)C(CC#Cc1ccc2c(c1)[C@]1(C(=O)N2)[C@H](c2ccc(O)cc2)N2[C@H](c3ccccc3)[C@H](c3ccccc3)OC(=O)[C@H]2[C@@H]1C(=O)Nc1nc2ccccc2s1)C(=O)OC | 1.59 | -0.0329 | -0.105 | -0.596 (inactive) | 1.27 | 1.04 | 0.626 | 0.929 | 0.581 | 0.598
20 | COc1ccc([Si](C)(C)[C@H]2[C@H](CCO)O[C@@]3(C(=O)N(Cc4ccc(N5C(=O)COc6ccccc65)cc4)c4ccccc43)[C@@H]2C)cc1 | 0.0297 | -0.0813 | 0.812 | -1.15 (inactive) | -0.712 | -1.01 | -0.95 | -0.534 | -0.297 | -0.515
21 | O=C(c1ccccc1)N1Cc2ccccc2[C@@H]2OC(c3ccc(OCCCO)cc3)=N[C@]2(Cc2ccccc2)C1=O | 1.35 | 0.114 | 0.431 | -0.0808 (inactive) | 1.24 | 1.33 | 0.444 | 1.03 | 0.0731 | 0.3
22 | Cc1ccc(S[C@]2(C(=O)NCC(F)(F)F)CC(=O)N(C(C)C)[C@@H]2c2ccc(CO)cc2I)cc1 | 0.903 | 0.372 | 0.893 | -0.465 (inactive) | 0.203 | -0.547 | -0.619 | -1.02 | -0.78 | 0.743
23 | CN1C(=O)C2C=CC(C(O)c3ccc(I)cc3)N(N3CCCCC3)C2C1=O (stereo not given) | 1.36 | 0.382 | 1.21 | 1.18 (inactive) | 1.07 | 0.354 | 0.396 | 1.34 | -0.147 | 0.72
24 | CC(C)OC(=O)C=C1C[C@@H](c2ccccc2C(F)(F)F)O[C@@H](c2ccccc2C(F)(F)F)O1 | 0.192 | -0.0017 | 0.0563 | -0.723 (inactive) | 0.417 | 0.163 | 0.337 | 0.332 | 0.25 | 0.266
25 | C#CCN(CC1=CCCCC1)[C@H](c1ccccc1Br)[C@@H](O)Cc1ccccc1 | 1.53 | -0.0907 | 0.979 | -1.37 (inactive) | -1.25 | -0.28 | -1.56 | -1.28 | -1.07 | 0.685
26 | CCCCC=C[C@@H](NC(=O)Oc1cccc(C(F)(F)F)c1)c1ccccc1 | 0.495 | 1.45 | 0.879 | -1.75 (inactive) | 1.09 | 0.992 | 0.185 | 0.719 | -0.432 | 1.16
27 | C=CC[C@@]1(C(=O)N(C)C)N=C(c2ccc(OCCCO)cc2)O[C@@H]1c1ccccc1N=[N+]=[N-] | 1.59 | 1.33 | 1.35 | -1.2 (inactive) | 0.826 | 1.2 | 0.145 | 0.884 | 0.368 | 0.636
28 | CC(C)(C)OC(=O)CC[C@@]12N=C(c3ccc(OCCCO)cc3)O[C@@H]1c1ccccc1N(CCS(=O)(=O)c1ccccc1)C2=O | 0.691 | 0.512 | 1.03 | -1.14 (inactive) | -0.122 | 0.323 | 0.348 | 1.12 | 0.681 | 1.05
29 | C=CCNC(=O)[C@H]1[C@@H]2C(=O)O[C@@H](c3ccccc3)[C@@H](c3ccccc3)N2[C@@H](c2ccccc2OCCO)[C@]12C(=O)Nc1ccc(C#CC3=CCCCC3)cc12 | 1.28 | -0.22 | 0.317 | -2.23 (inactive) | 1.27 | 1.3 | 0.48 | 1.24 | 0.646 | 1.17
30 | CN(C)C(=O)[C@]1(Cc2ccccc2CN=[N+]=[N-])N=C(c2ccc(OCCCO)cc2)O[C@@H]1c1ccccc1CN=[N+]=[N-] | 0.0579 | 0.423 | 0.708 | 0.646 (inactive) | 1.17 | 1.32 | -0.0263 | 1.18 | -0.38 | 0.844
31 | COCCCNC(=O)[C@@]1(Cc2ccccc2N=[N+]=[N-])N=C(c2ccc(OCCCO)cc2)O[C@H]1c1ccccc1N=[N+]=[N-] | 1.34 | 1.04 | 1.25 | 1.87 (inactive) | 0.935 | 0.82 | 0.372 | 0.937 | -0.138 | 0.797
32 | C=CCOC(=O)[C@@H]1[C@H]2C(=O)O[C@H](c3ccccc3)[C@H](c3ccccc3)N2[C@H](c2ccc(OCCOC(=O)[C@@H]3C[C@@H]4C(=O)N[C@@H](CCCC[N+](C)(C)C)C(=O)N4[C@@H]3c3cccc(OCCO)c3)cc2)[C@@]12C(=O)Nc1ccc(I)cc12 | 1.09 | 0.0616 | 0.0011 | -0.874 (inactive) | 0.591 | 1.19 | 0.779 | 1.25 | 0.985 | 0.195
33 | C=CCC(OC(C)=O)[C@@H]1[C@@H](N(Cc2ccc(-c3cccc(C(F)(F)F)c3)o2)C(=O)Cc2ccc(F)cc2)c2cc(OCCCO)ccc2N1C(=O)Cc1ccc(OC)cc1 (stereo not given in full) | -0.0392 | -0.264 | 0.385 | -1.59 (inactive) | -0.0139 | -2.4 | -0.983 | -0.106 | -0.731 | 0.898
